Common to all, as to set-up: species or system human, MV4-11 + K-562 + COLO205 + SK-N-BE2 + OVCAR-8
One assay has as its system CLK1. Particulars: read-out: apparent Kd; compound concentrations: 100 nM and 1000 nM (sheet 'Samples'), CATDS: 0.27992821641946602; n = 1.
The next assay concerns CLK4. Particulars: read-out: apparent Kd; compound concentrations: 100 nM and 1000 nM (sheet 'Samples'), CATDS: 0.21204627821104199; n = 1.
For a further assay, the system named is FER. Particulars: read-out: apparent Kd; compound concentrations: 100 nM and 1000 nM (sheet 'Samples'), CATDS: 0.14947425083021301; n = 1.
In the next assay the test system is IGF1R. Particulars: read-out: apparent Kd; compound concentrations: 100 nM and 1000 nM (sheet 'Samples'), CATDS: 0.12946189122978499; n = 1.
For a further assay, the system named is INSR. Particulars: read-out: apparent Kd; compound concentrations: 100 nM and 1000 nM (sheet 'Samples'), CATDS: 0.154401741124819; n = 1.
A further assay deals with PLK1. Particulars: read-out: apparent Kd; compound concentrations: 100 nM and 1000 nM (sheet 'Samples'), CATDS: 0.14661258796571799; n = 1.
The subject of the next assay is CSNK1D. Particulars: read-out: apparent Kd, n = 1.
The next assay concerns CSNK1E. Particulars: read-out: apparent Kd, n = 1.
Another assay concerns MAPK14. Particulars: read-out: apparent Kd, n = 1.
In a further assay the test system is MAPKAPK2. Particulars: read-out: apparent Kd, n = 1.
In a further assay the test system is MERTK. Particulars: read-out: apparent Kd; compound concentrations: 100 nM and 1000 nM (sheet 'Samples'), CATDS: 0.12955803655980599; n = 1.
The next assay relates to PIK3CD. Particulars: read-out: apparent Kd, compound concentrations: 100 nM and 1000 nM (sheet 'Samples'), n = 1.
In the next assay the test system is CSNK1A1. Particulars: read-out: apparent Kd; compound concentrations: 100 nM and 1000 nM (sheet 'Samples'), CATDS: 6.4218500177313606E-2; n = 1.
A further assay concerns DDR1. Particulars: read-out: apparent Kd; compound concentrations: 100 nM and 1000 nM (sheet 'Samples'), CATDS: 5.0291994189884899E-2; n = 1.
For the next assay, the system named is DDR2. Particulars: read-out: apparent Kd; compound concentrations: 100 nM and 1000 nM (sheet 'Samples'), CATDS: 3.5910243594836001E-2; n = 1.
The next assay concerns GAK. Particulars: read-out: apparent Kd; compound concentrations: 100 nM and 1000 nM (sheet 'Samples'), CATDS: 5.4860090777902201E-2; n = 1.
A further assay deals with MAPK10. Particulars: read-out: apparent Kd; compound concentrations: 100 nM and 1000 nM (sheet 'Samples'), CATDS: 6.8740436071955194E-2; n = 1.
The next assay relates to MAPK11. Particulars: read-out: apparent Kd; compound concentrations: 100 nM and 1000 nM (sheet 'Samples'), CATDS: 3.4840518040238501E-2; n = 1.
For a further assay, the system named is MAPK8. Particulars: read-out: apparent Kd; compound concentrations: 100 nM and 1000 nM (sheet 'Samples'), CATDS: 4.6835981276276903E-2; n = 1.
For another assay, the system named is MAPK9. Particulars: read-out: apparent Kd; compound concentrations: 100 nM and 1000 nM (sheet 'Samples'), CATDS: 9.88487925087526E-2; n = 1.
The next assay deals with PIK3CA. Particulars: read-out: apparent Kd; compound concentrations: 100 nM and 1000 nM (sheet 'Samples'), CATDS: 4.2523993136959801E-2; n = 1.
The next assay has as its system PRKD2. Particulars: read-out: apparent Kd; compound concentrations: 100 nM and 1000 nM (sheet 'Samples'), CATDS: 3.2417406243743098E-2; n = 1.
The subject of another assay is PRKD3. Particulars: read-out: apparent Kd; compound concentrations: 100 nM and 1000 nM (sheet 'Samples'), CATDS: 3.0540590804978299E-2; n = 1.
The next assay has as its system RIPK2. Particulars: read-out: apparent Kd; compound concentrations: 100 nM and 1000 nM (sheet 'Samples'), CATDS: 3.5796504024636501E-2; n = 1.
Another assay relates to TNIK. Particulars: read-out: apparent Kd; compound concentrations: 100 nM and 1000 nM (sheet 'Samples'), CATDS: 3.1361492555590703E-2; n = 1.
Setting [1] is: compound concentrations:100 nM and 1000 nM (sheet 'Samples').

Where two headings read alike, the source gives them in different places.

Consider `CNC(=O)c1ncccc1Nc1nc(Nc2cc3c(cc2OC)CCCN3C(=O)CN(C)C)nc2[nH]ccc12` [GSK2220400A], for which the potency estimated from few doses was 321 nM with CLK1; 504 nM in the assay with CLK4; 1020 nM in the assay with FER; 1500 nM with IGF1R; 949 nM in the assay with INSR; 1070 nM in the assay with PLK1.

With `COc1nccc(-c2c(-c3ccc(F)cc3)ncn2CCCN2CCOCC2)n1` [SB-282852], the potency estimated from few doses in the assay with CSNK1D (compound concentrations: 100 nM and 1000 nM (sheet 'Samples'), CATDS: 0.15826837082796799) was 746 nM; with CSNK1E (compound concentrations: 100 nM and 1000 nM (sheet 'Samples'), CATDS: 0.12159851027947199), 1580 nM; in the assay with MAPK14 (compound concentrations: 100 nM and 1000 nM (sheet 'Samples'), CATDS: 0.160477931801707), 722 nM; in the assay on MAPKAPK2 (compound concentrations: 100 nM and 1000 nM (sheet 'Samples'), CATDS: 0.19368451795267799), 478 nM; with MERTK, 1280 nM; with PIK3CD (CATDS: 0.42646415805735) it was 128 nM.

Turning to `CCNc1nccc(-c2c(-c3ccc(F)cc3)ncn2C2CCN(C)CC2)n1` [SB-226605], the potency estimated from few doses in the assay with CSNK1A1 is 54.1 nM; with CSNK1D (compound concentrations: 100 nM and 1000 nM (sheet 'Samples'), CATDS: 0.15961937746466701), 6.16 nM; in the assay on CSNK1E (compound concentrations: 100 nM and 1000 nM (sheet 'Samples'), CATDS: 8.6582359742075399E-2) it was 24.7 nM; in the assay with DDR1, 116 nM; in the assay with DDR2 it was 495 nM; in the assay on GAK, 87 nM. In addition, the potency estimated from few doses in the assay with MAPK10 was 44.8 nM; in the assay with MAPK11, 589 nM; with MAPK14 (compound concentrations: 100 nM and 1000 nM (sheet 'Samples'), CATDS: 0.16984831376033699) it was 5.38 nM; with MAPK8 it was 150 nM; with MAPK9 it was 18 nM; with MAPKAPK2 (compound concentrations: 100 nM and 1000 nM (sheet 'Samples'), CATDS: 7.0385751931635404E-2), 42 nM. The potency estimated from few doses with PIK3CA is 220 nM; in the assay with PIK3CD (CATDS: 5.28736711934766E-2), 98.1 nM; with PRKD2 it was 939 nM; in the assay with PRKD3, 1520 nM; with RIPK2 it was 504 nM; with TNIK, 1210 nM.

On to `Cc1nccc(-c2c(-c3ccc(F)cc3)ncn2CCCN2CCOCC2)n1.Cl` [SB-282975-A], for which the potency estimated from few doses in the assay on CSNK1D (compound concentrations: 100 nM and 1000 nM (sheet 'Samples'), CATDS: 0.65749239951041605) was 74.7 nM; in the assay on CSNK1E (compound concentrations: 100 nM and 1000 nM (sheet 'Samples'), CATDS: 0.24800542383641) it was 505 nM; with MAPK14 (compound concentrations: 100 nM and 1000 nM (sheet 'Samples'), CATDS: 0.18964189775036899) it was 1100 nM; in the assay with MAPKAPK2 (compound concentrations: 100 nM and 1000 nM (sheet 'Samples'), CATDS: 0.19328139808162401) it was 1030 nM.

As for `Fc1ccc(-c2ncn(C3CCNCC3)c2-c2ccnc(Oc3ccc(F)c(F)c3)n2)cc1` [SB-253228], the potency estimated from few doses in the assay with CSNK1D (setting [1]) is 505 nM; with CSNK1E (setting [1]), 1260 nM; with MAPK14 (setting [1]), 395 nM; in the assay with MAPKAPK2 (setting [1]), 125 nM.

`NC(=O)Cc1ccccc1Oc1nccc(-c2c(-c3ccc(F)cc3)ncn2C2CCNCC2)n1` [SB-264865]: the potency estimated from few doses with CSNK1D (setting [1]) was 1300 nM; with CSNK1E (setting [1]) it was 2030 nM; with MAPK14 (setting [1]), 418 nM; in the assay on MAPKAPK2 (setting [1]), 503 nM.

The values are drawn from paper PMC11062922 (Nature Chemical Biology, 2023).
